ssDAF-12 act: activators of S. stercoralis DAF-12 nuclear receptor | HEK293 ssDAF-12/GRIP1 lit1-tk-luc reporter, luminescence; % of 3 µM dafachronic acid response | activation, % at 6.8 µM | actives 1% (n = 370,000) | AID 652126;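 active = activation above the mean over all tested compounds plus 3 SD, cut at about 0.9% in these data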;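 also: 0% = DMSO-only wells and 100% = 3 µM delta7-dafachronic acid wells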
DAX1 inh-1: inhibits human nuclear receptor DAX1 | P51843 | HEK293 Gal4-DAX1 luciferase reporter, luminescence | inhibition, % at 6.75 µM | actives 0.99% (n = 340,000);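 active = inhibition above the mean over all tested compounds plus 3 SD, cut at about 4.2% in these data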;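 also: 0% = DAX1-transfected cells with DMSO and 100% = empty-vector control cells with DMSO; inhibition shows as a rise in luminescence from relieved DAX1 repression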
Target sequence (P51843 207-470 limits assumed): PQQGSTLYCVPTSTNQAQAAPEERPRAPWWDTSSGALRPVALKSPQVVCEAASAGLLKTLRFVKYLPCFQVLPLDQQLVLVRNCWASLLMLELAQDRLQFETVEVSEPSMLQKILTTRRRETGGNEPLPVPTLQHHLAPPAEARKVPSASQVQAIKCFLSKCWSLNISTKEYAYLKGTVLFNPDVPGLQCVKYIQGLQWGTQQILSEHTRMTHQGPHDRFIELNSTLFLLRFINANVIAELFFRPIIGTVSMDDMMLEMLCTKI
DAX1 inh-2: blocks DAX1 repression of SF-1 activated StAR promoter. actives 1.1% (n = 370,000). inhibition, % at 6.8 µM. AID 652010. HEK293T StAR-luciferase reporter, SF-1/DAX-1 repression relief;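 active = inhibition above the mean over all tested compounds plus 3 SD, cut at about 3.6% in these data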;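 also: 0% = DAX-1 cells with DMSO and 100% = cells lacking DAX-1 with DMSO; higher inhibition means more luminescence from relief of DAX-1 repression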
hgDAF-12 ag: agonists of H. glycines DAF-12 nuclear receptor; HEK293 GAL4-hgDAF12 UAS-luciferase reporter, agonist luminescence; normalized to butyrate control; actives 1.8% (n = 370,000); activation, % at 6.8 µM;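 active = activation above a cutoff set at the mean of all screened compounds plus 3 SD, cut at about 10% in these data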;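 also: 0% = DMSO wells and 100% = sodium butyrate wells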
Wee1 stabilizer: blocks degradation of human Wee1 kinase; actives 1.2% (n = 220,000); P30291; reporter increase, % at 5 µM; HeLa Luc-Wee1K328M stability, luciferase luminescence; 100% = proteasome inhibitor MG132 effect;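 active = activation above the mean of all tested compounds plus 3 SD, set per screening run, cut at about 8.8% in these data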;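 also: cells exposed to compound for 20 h before luminescence read; 0% = DMSO alone and 100% = MG132 at 30 µM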
hcDAF12 agonist: H. contortus DAF-12 activation, primary screen; activation, % at 6.8 µM; HEK293 hcDAF-12 lit1-tk-luc reporter, luminescence; 0% DMSO, 100% Δ7-dafachronic acid; AID 652067; actives 1.4% (n = 370,000);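 active = activation above the mean of all tested compounds plus 3 SD, cut at about 5.5% in these data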;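 also: 100% = response to 3 µM Δ7-dafachronic acid high control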
* = called active by the depositor; / = not tested or not shown. An excerpt weighted towards active compounds, which were near 4.6% of everything screened.

SMILES | ssDAF-12 act | DAX1 inh-1 | DAX1 inh-2 | hgDAF-12 ag | Wee1 stabilizer | hcDAF12 agonist
c1ccc(-c2cn3nc(-c4ccccc4)sc3n2)cc1 | / | 5.6* | / | / | / | /
CCc1cccc(NC(=O)CC2Oc3ccccc3NC2=O)c1 (centres undefined) | -1 | 1 | 0 | -5 | / | -1
FC(F)Oc1ccc(/C=N/n2c(Cc3ccc(Br)cc3)n[nH]c2=S)cc1 | 0 | 1 | 0 | 0 | / | 0
CN1C/C(=C/c2ccccc2)N2C(=O)C[C@@H](c3ccccc3)N=C12 | -2 | / | 0 | -5 | / | -4
O=C(O)CCNS(=O)(=O)c1ccc2c(c1)OCCCO2 | -1 | -1 | 0 | 0 | 9.8* | 0
CCCCCCC12Cc3cc(OC)c(OC)cc3C(O1)C1=C(O2)C(C)(C)CCC1=O (centres undefined) | -2 | / | 0 | 0 | / | -2
COc1ccc(O)c(-c2cc(-c3cccs3)[nH]n2)c1 | 1.1* | 2 | 0 | 10 | 0 | 5.8*
C=CCn1c(O)c(N=NC(=O)OCC)c2ccccc21 | -1 | -1 | 0 | -3 | 2 | -2
COc1ccc2nc3sc(C(=O)NCCN4CCc5ccccc5C4)cc3cc2c1 | 0 | -1 | 1 | 12* | 3 | 5
CCN(C(=O)COC(=O)/C=C/c1cccc([N+](=O)[O-])c1)c1c(N)n(Cc2ccccc2)c(=O)[nH]c1=O | -1 | 0 | 0 | 0 | / | -1
COc1ccc2nc(Nc3sc4c(c3C(N)=O)CCCC4)sc2c1 | 0 | 1 | 1 | 3 | -3 | 6.4*
CNC(=O)CC1C(=O)N(Cc2ccccc2)C(=S)N1NC(=O)c1cccc(F)c1 (centres undefined) | 1.2* | -1 | 0 | 2 | -2 | -3
Cc1ccccc1NC(=O)c1ccc([N+](=O)[O-])o1 | -1 | 1 | -2 | -5 | 9.0* | -2
COc1ccc(-c2nc(CN3CCCCC3c3cccnc3)c(C)o2)c(F)c1 (centres undefined) | -1 | 0 | 0 | 12* | 3 | -1
Oc1ccc(/C=C/c2cnccn2)cc1 | -1 | 0 | 0 | 4 | -2 | 1
O=C(/C=C(\Nc1ccc(F)cc1)c1ccccc1)c1ccccc1 | -1 | / | 1 | 11* | / | 0
O=C(NCc1cccc2ccccc12)C1CCCN(c2nc3ccccc3o2)C1 (centres undefined) | -1 | / | 0 | -1 | / | 1
CCOc1ccc(NC(=O)c2ccc3nccnc3c2)cc1 | -2 | 0 | 0 | 4 | 0 | 2
CCOC(=O)CSC1=C(C#N)C(c2ccccc2OCC)C(C#N)C(=O)N1 (centres undefined) | -1 | 4.2* | 1 | 1 | 6 | -2
CSc1cccc(N2CC(C(=O)NCCN3C(=O)S/C(=C\c4cccnc4)C3=O)CC2=O)c1 (centres undefined) | -1 | -1 | 2 | 3 | / | -1
Cc1ccc(Cl)c(OCC(=O)Nc2sc(C)c(C)c2C#N)c1 | -1 | -1 | 0 | 0 | 8.8* | -1
Cc1cc(C(=O)Nc2cc(C(C)(C)C)on2)c(C)o1 | -1 | 6.3* | 1 | 4 | 0 | 2
CC(C)(C)NC(=O)C1c2ccccc2OCC(=O)N1Cc1ccccn1 (centres undefined) | -1 | / | 0 | -2 | / | -2
Cc1csc(=O)n1CC(=O)OCC(=O)Nc1ccc(Cl)cc1F | -1 | -1 | 0 | 0 | / | 0
Cc1ccc(SCc2cc(=O)[nH]c(Nc3nc(C)c4ccccc4n3)n2)cc1 | 0 | 0 | 0 | -1 | 1 | 6.1*
SMILES | ssDAF-12 act | DAX1 inh-1 | DAX1 inh-2 | hgDAF-12 ag | Wee1 stabilizer | hcDAF12 agonist
COc1cc(NC(=O)CN2C(=O)COc3ccc(S(=O)(=O)N4CCCC4)cc32)cc(OC)c1 | -1 | 0 | 0 | 0 | / | 2
COC(=O)[C@]12CCCCC=C1N(Cc1ccc3c(c1)OCO3)C(=O)[C@H](CC(=O)NCC1CCCCC1)C2 | -1 | / | 4.1* | 3 | / | 0
CSc1ccc(S(=O)(=O)Nc2ccc(S(=O)(=O)Nc3ccc(C)cc3)cc2)cc1 | -2 | 1 | 0 | 3 | 5 | -1
COC(=O)C[C@H]1CC[C@H]2[C@H](COc3ccc(NC(=O)Nc4ccccc4F)cc3C(=O)N2C)O1 | -1 | / | -1 | -2 | / | -1
O=C(NNC(=O)c1cccs1)c1csc(N2CCOCC2)n1 | 1.2* | 0 | 0 | 2 | / | -1
CCCc1cc(=O)oc2cc(OCC(=O)Nc3cc(C)on3)ccc12 | -1 | 0 | 0 | 2 | 3 | 0
COc1ccccc1CNC(=O)c1ccc(Cl)c(NC2=NC3CS(=O)(=O)CC3S2)c1 (centres undefined) | -1 | 1 | 1 | -1 | / | 4
COc1cc(OC)c(NC(=O)c2cc3ccccc3cc2O)cc1Cl | 0 | -1 | 0 | 5 | / | 4
CSCCC(NC(=O)c1ccco1)C(=O)N1CCN(C(c2ccccc2)c2ccccc2)CC1 (centres undefined) | -1 | -2 | -3 | 0 | / | -3
CCOC(=O)c1cc(CC)sc1/N=C/c1c(O)ccc2ccccc12 | 0 | 0 | 0 | 1 | 9.2* | 0
CCOC(=O)c1[nH]c2c(c1C)C(=O)CC(c1ccc(F)cc1)C2 (centres undefined) | 1.2* | -1 | -3 | 3 | 0 | -2
Cc1ccccc1CC(=O)NC1CCCc2ccccc21 (centres undefined) | -1 | 0 | 0 | -1 | / | 0
COc1ccc([N+](=O)[O-])cc1NC(=S)NC(C)=O | 0 | 8.8* | 0 | -2 | -1 | 1
CN1C(=O)C(CC#N)(C2(CC#N)C(=O)N(C)c3ccccc32)c2ccccc21 (centres undefined) | -1 | 1 | 0 | -1 | / | -1
COc1ccccc1Cc1c(-c2ccco2)nc2c3ccccc3ccn12 | 1 | / | 1 | 7 | / | 5.7*
O=C(CSc1n[nH]c(=O)n1Cc1ccccc1)Nc1ccc(N2CCOCC2)cc1 | -1 | 0 | -2 | 0 | / | -2
C#CCN(C[C@H]1[C@H](OC(=O)NCc2ccccc2F)[C@H](OC(=O)NCc2ccccc2F)C[C@@H](C(=O)OC)[C@H]1C(=O)OC)S(=O)(=O)c1ccc(C)cc1 | -1 | -2 | -2 | 0 | / | -2
COc1cc(/C=N/Nc2ccccn2)ccc1OCC(C)C | -1 | 0 | 3 | 11* | -2 | 2
CCCC/C=C1/[C@@H](C(C)C)N(Cc2ccc3c(c2)OCO3)C2=N[C@H](c3ccccc3)CC(=O)N21 | -1 | / | / | 1 | / | -1
COc1ccc(Nc2ncnc3ccccc23)cc1 | -1 | 1 | 1 | 9 | -1 | 1
Cc1cccc(C)c1NC(=O)C(c1ccncc1)N1CCN(C)CC1 (centres undefined) | -1 | / | 0 | -3 | / | -1
